PPARg SRC-1 ag: PPARgamma-driven SRC-1 recruitment agonism. activation, % at 8 µM. 0.41% of 200,000 active. P37231. PPARgamma-SRC-1 coactivator recruitment biochemical assay; in the data active = activation above about 19%;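 also: 0% = DMSO and 100% = reference agonist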
SRC3 TRFRET art: counter-screen for PPARgamma SRC-3 recruitment agonists: TR-FRET artefact | 0.39% of 99,000 active | PPARgamma/SRC-3 format; hits give high values | AID 1048 | TR-FRET ratio at 8 µM; in the data active = TR-FRET ratio above about 2000
PPARg SRC2 recr: PPARgamma-driven SRC-2 recruitment agonism. PPARgamma LBD-SRC-2 recruitment, biochemical. activation, % at 8 µM. 0.34% of 200,000 active. AID 1032;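 also: 0% = vehicle and 100% = reference agonist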
TR-FRET SRC-2 ct: TR-FRET artefact, counter-screen to PPARgamma/SRC-2 agonist assay. hits give high values. TR-FRET ratio at 8 µM. 0.4% of 200,000 active; in the data active = TR-FRET ratio above about 2000
SRC1 TRFRET art: flags TR-FRET format artefacts in PPARgamma SRC-1 recruitment agonist screen; TR-FRET detection artefact counter-screen, emission ratio; hits give high values; TR-FRET ratio at 8 µM; 0.34% of 99,000 active; in the data active = TR-FRET ratio above about 2300
PPARg SRC3 recr: agonists of human PPARgamma SRC-3 coactivator recruitment | AID 731 | biochemical PPARgamma/SRC-3 coactivator recruitment assay | activation, % at 8 µM | 0.26% of 200,000 active; in the data active = activation above about 23%;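 also: 0% = DMSO and 100% = reference agonist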
PPARg SRC2 ag: confirmation of agonists of SRC-2 recruitment by human PPARgamma; shares compounds with PPARg SRC3 recr; biochemical SRC-2 recruitment by PPARgamma; activation, % at 8 µM; 52% of 790 active;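 also: 0% = vehicle alone and 100% = reference agonist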
PPARg SRC1 conf: confirmation of agonists of SRC-1 recruitment by human PPARgamma; shares compounds with PPARg SRC3 recr; 43% of 790 active; activation, % at 8 µM; PPARgamma–SRC-1 coactivator recruitment biochemical assay; in the data active = activation above about 20%;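 also: 0% = vehicle wells and 100% = reference agonist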
PPARg SRC3 ag: human PPARgamma SRC-3 recruitment agonism, confirmation; 29% of 790 active; biochemical PPARgamma-SRC-3 coactivator recruitment, agonist mode; AID 1301; shares compounds with PPARg SRC3 recr; activation, % at 8 µM; in the data active = activation above about 24%;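 also: 0% = vehicle wells and 100% = reference agonist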
* = called active by the depositor; / = not tested or not shown. Sampled rows, rich in hits. Any-hit rate of the full collection: about 0.84%. Rule as the data show it, unless noted: active = activation above about 22%; inactive = the rest.

SMILES	PPARg SRC-1 ag	SRC3 TRFRET art	PPARg SRC2 recr	TR-FRET SRC-2 ct	SRC1 TRFRET art	PPARg SRC3 recr	PPARg SRC2 ag	PPARg SRC1 conf	PPARg SRC3 ag
COc1ccc2c(c1)oc(=O)c1c3ccccc3[nH]c21	48*	3944*	56*	3710*	4961*	41*	44*	33*	27*
O=C(COC(=O)C1CCN(S(=O)(=O)c2cc([N+](=O)[O-])ccc2Cl)CC1)Nc1ncc(Cl)cc1Cl	8	/	4	1563	/	0	/	/	/
CCOC(=O)c1ccc2c(c1)[nH]c(=S)n2CC	23*	2330*	28*	1960	2451*	20	50*	37*	30*
Cc1ccc(OCC(=O)NC(=S)Nc2ccc3c4c(cccc24)CC3)cc1	0	1684	-4	1680	2107	-1	/	/	/
CCn1c(=O)cc(SCC(=O)NCc2ccco2)c2ccccc21	22*	/	33*	1824	/	30*	27*	18	16
N#Cc1c(-c2cccnc2)c2c([nH]c1=S)CCCC2	9	/	10	1637	/	8	/	/	/
COc1cc(/C=C(\C#N)C(=O)Nc2ccccc2C(=O)O)cc(Cl)c1OC	31*	1321	11	1524	1551	49*	33*	51*	46*
O=C(CSc1nnc(-c2ccco2)n1-c1ccccc1)N1CCc2ccccc21	13	/	2	1562	/	6	/	/	/
Cc1onc(-c2c(F)cccc2Cl)c1C(=O)Nc1nnc(-c2ccccc2)s1	16	/	8	1659	/	26*	26*	25*	17
CN(C)CCCN1C(=O)C(O)=C(C(=O)c2cc3ccccc3o2)C1c1ccccc1 (stereo not drawn)	53*	/	73*	3299*	/	90*	70*	50*	45*
O=C(O)[C@H]1CCCC[C@H]1C(=O)Nc1ccc(Nc2ccccc2)cc1	7	/	27*	1526	/	24	11	6	7
O=C(CSc1c2c(nc3ccccc13)CCC2)N1CCCC1	8	1706	0	1536	2117	2	/	/	/
Cc1ccc(OCCn2cc(/C=C3\C(=O)NN(c4ccccc4)C3=O)c3ccccc32)cc1	-2	1493	1	1700	1900	-4	/	/	/
CCOc1cccc(C(=O)Nc2nnc(-c3ccco3)s2)c1	22*	/	17	1945	/	17	20	17	15
CC(=O)C1=C(O)C(=O)N(c2nccs2)C1c1ccccc1 (stereo not drawn)	10	/	27*	1601	/	16	22*	16	13
CCN(CC)C(=O)CSc1nnc(-c2cccnc2)n1CCc1ccccc1	5	/	8	1612	/	-2	/	/	/
COc1ccccc1Cn1c(=O)c2ccccc2n2c(SCc3csc(C)n3)nnc12	-2	1479	2	1535	1673	-1	/	/	/
CSc1nc2sc3c(c2c(=O)[nH]1)CCCC3	0	/	3	1485	/	3	/	/	/
Cc1ccc(NC(=S)N2CCN(C(=O)C3CCCO3)CC2)cc1 (stereo not drawn)	3	1846	7	1659	1893	6	/	/	/
Cc1cccc(-c2ccc(C=Nc3c(C)n(C)n(-c4ccccc4)c3=O)o2)c1	23*	/	30*	1999*	/	39*	20	18	14
CCCCn1c(SCC(=O)Nc2cc(C)on2)nc2ccccc2c1=O	22*	/	-6	1385	/	13	6	5	4
COc1cccc2c1C(=O)c1c(O)c3c(c(O)c1C2=O)C[C@@](O)(C(=O)CO)C[C@@H]3O[C@H]1C[C@H](N)[C@H](O)[C@H](C)O1	28*	2006	21	1930	2222	13	6	-1	6
CNC(=O)NC(=O)CSc1nc(-c2cccs2)c(C#N)c(=O)[nH]1	41*	2978*	56*	3062*	3256*	31*	43*	29*	30*
Cc1c(N=Cc2nc3ccccc3n2C)c(=O)n(-c2ccccc2)n1C	7	/	2	1578	/	5	/	/	/
Cn1c(=O)cc(SCC(=O)N2CCCC2)c2ccccc21	30*	2626*	35*	2431*	2601*	20	37*	24*	26*
SMILES	PPARg SRC-1 ag	SRC3 TRFRET art	PPARg SRC2 recr	TR-FRET SRC-2 ct	SRC1 TRFRET art	PPARg SRC3 recr	PPARg SRC2 ag	PPARg SRC1 conf	PPARg SRC3 ag
COc1ccc(Nc2ccc3c(c2)=NC2(CCCCC2)[N+]=3[O-])cc1	24*	/	19	2020*	/	28*	15	15	10
COC(=O)c1ccc(C2C(C(=O)c3cc4ccccc4o3)=C(O)C(=O)N2CCCN(C)C)cc1 (stereo not drawn)	22*	/	18	1943	/	29*	25*	22*	19
Cc1ccc(S(=O)(=O)NC2CCCCC2)c(C)c1NS(C)(=O)=O	9	1485	6	1717	1596	0	/	/	/
O=C(O)Cc1ccc(C(=O)c2ccc(Cl)cc2Cl)s1	0	1693	7	1896	2208	0	/	/	/
COc1ccccc1C1C(C(=O)c2cc3ccccc3o2)=C(O)C(=O)N1CCN(C)C (stereo not drawn)	20*	/	17	1988*	/	25	14	13	9
Cc1ccc(NC(=S)/C(=C(\[O-])c2ccc(F)cc2)[n+]2ccccc2)cc1	0	1401	1	1604	1614	4	/	/	/
COc1ccc(CNC(=O)C/C(C)=N/NC(=O)c2ccc([N+](=O)[O-])cc2Cl)cc1	-9	1550	-4	1310	1453	-2	/	/	/
S=C(Nc1ccc(Cl)c(Cl)c1)NC1CCCCC1	-4	/	-1	1550	/	-6	/	/	/
CC1CCCN(C(=O)c2ccc3c(c2NCCO)C(=O)c2ccccc2C3=O)C1 (stereo not drawn)	8	/	15	1480	/	17	/	/	/
COc1ccc(-c2nnc(Nc3ccc(S(=O)(=O)Nc4nccs4)cc3)c3ccccc23)cc1	55*	1895	18	1729	2204	47*	35*	25*	24*
N#Cc1c(N)nc2c3c(sc(=N)c2c1N)NC(=O)CC3c1c(F)cccc1Cl (stereo not drawn)	-2	/	0	1427	/	7	/	/	/
Cc1cc2c(N=O)c(NO)ccc2[nH]1	17	/	15	1595	/	30*	6	9	4
Clc1ccc(Cl)c(-c2ccc(/C=N/c3ncn[nH]3)o2)c1	49*	/	54*	2699*	/	58*	53*	38*	30*
Cc1ccc(C2C(C(=O)c3cccs3)=C(O)C(=O)N2c2nnc(C)s2)cc1 (stereo not drawn)	23*	2078*	12	2089*	2419*	7	20	17	14
O=C(COc1ccc(Cl)cc1Cl)N1CCCC1	1	/	2	1413	/	-1	/	/	/
CCCn1c2ccccc2c2nnc(SCc3[nH]c(=O)[nH]c3C(=O)CCCCC(=O)OCC)nc21	-3	1731	13	1425	2035	3	/	/	/
O=C(Cc1sc(-c2ccccc2)nc1-c1ccccc1)Nc1ccc(Cl)cc1	6	/	-1	1545	/	-1	/	/	/
C#CCn1c(=NC(=O)c2ccc(Br)s2)sc2cc(NC(C)=O)ccc21	4	1650	3	1669	1868	7	/	/	/
O=C(Nc1ccc(N2C(=O)C3C4C=CC(C4)C3C2=O)cc1Cl)c1cccs1 (stereo not drawn)	4	1437	-1	1731	1809	-1	/	/	/

Compound activity as filed in PubChem.
